Source: PubChem BioAssay
Rows were chosen to be rich in hits. Some 4.1% of all compounds tested hit in one or more screens of this group.
DAX1 inh-1: DAX1 (NR0B1) inhibition, primary screen; inhibition, % at 6.8 µM; HEK293T StAR-luciferase reporter, SF-1/DAX-1 repression relief; 370,000 compounds, 1.1% hits;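 active = inhibition above the mean over all tested compounds plus 3 SD, cut at about 3.6% in these data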;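 note: higher inhibition means more luminescence from relief of DAX-1 repression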
hgDAF12 agonist: agonists of H. glycines DAF-12 nuclear receptor | HEK293 GAL4-hgDAF12 UAS-luciferase reporter, agonist luminescence; normalized to butyrate control | activation, % at 6.8 µM | 370,000 compounds, 1.8% hits | AID 687014;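 active = activation above a cutoff set at the mean of all screened compounds plus 3 SD, cut at about 10% in these data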
hcDAF-12 act: activates DAF-12 receptor from parasite H. contortus; 370,000 compounds, 1.4% hits; activation, % at 6.8 µM; AID 652067; HEK293 hcDAF-12 lit1-tk-luc reporter, luminescence; 0% DMSO, 100% Δ7-dafachronic acid;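 active = activation above the mean of all tested compounds plus 3 SD, cut at about 5.5% in these data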
DAX1 inh-2: NR0B1 (DAX1) inhibition | HEK293 Gal4-DAX1 luciferase reporter, luminescence | inhibition, % at 6.75 µM | 340,000 compounds, 0.99% hits;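 active = inhibition above the mean over all tested compounds plus 3 SD, cut at about 4.2% in these data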;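 note: inhibition shows as a rise in luminescence from relieved DAX1 repression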
Target sequence (P51843 207-470 limits assumed): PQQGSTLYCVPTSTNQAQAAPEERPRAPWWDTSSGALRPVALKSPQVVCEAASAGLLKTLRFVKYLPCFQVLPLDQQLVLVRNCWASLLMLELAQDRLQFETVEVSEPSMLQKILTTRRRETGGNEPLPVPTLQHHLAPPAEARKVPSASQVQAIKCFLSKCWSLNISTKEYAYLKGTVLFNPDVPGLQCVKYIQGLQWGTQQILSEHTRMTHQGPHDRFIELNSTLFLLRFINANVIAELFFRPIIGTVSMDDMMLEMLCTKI
ssDAF12 agonist: S. stercoralis DAF-12 activation, primary screen; activation, % at 6.8 µM; 370,000 compounds, 1% hits; HEK293 ssDAF-12/GRIP1 lit1-tk-luc reporter, luminescence; % of 3 µM dafachronic acid response; AID 652126;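 active = activation above the mean over all tested compounds plus 3 SD, cut at about 0.9% in these data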
DAX1 conf: NR0B1 (human) inhibition, confirmation; HEK293T StAR-promoter luciferase reporter, SF-1/DAX-1 repression; 2,400 compounds, 87% hits; shares compounds with DAX1 inh-1; inhibition, % at 6.8 µM;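 active = inhibition above the average of every tested compound plus 3 SD, cut at about 3.8% in these data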;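 note: active compounds raise luminescence by relieving repression of the StAR reporter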
SF1 AF2mut Luc: nonselective inhibitor or artifact in SF-1 mutant DAX1 counter-screen. 2,400 compounds, 78% hits. shares compounds with DAX1 inh-1. inhibition, % at 6.8 µM. HEK293 StAR-luciferase, SF-1 AF2 mutant, luminescence;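 active = inhibition above the mean of all tested compounds plus 3 SD, cut at about 3% in these data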
LXR ag: counter-screen for hcDAF-12 agonists: agonists of human LXR-beta; shares compounds with hcDAF-12 act; HEK293 Gal4-LXR tk-luc reporter, luminescence, 24 h; normalized: DMSO 0%, positive control 100%; activation, % at 6.8 µM; 3,400 tested, under 10 active;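 active = mean percent activation of the reporter above a cutoff set as the average over tested compounds plus their standard deviation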
Target sequence (P55055 whole entry, looked up, the tested form may be a part): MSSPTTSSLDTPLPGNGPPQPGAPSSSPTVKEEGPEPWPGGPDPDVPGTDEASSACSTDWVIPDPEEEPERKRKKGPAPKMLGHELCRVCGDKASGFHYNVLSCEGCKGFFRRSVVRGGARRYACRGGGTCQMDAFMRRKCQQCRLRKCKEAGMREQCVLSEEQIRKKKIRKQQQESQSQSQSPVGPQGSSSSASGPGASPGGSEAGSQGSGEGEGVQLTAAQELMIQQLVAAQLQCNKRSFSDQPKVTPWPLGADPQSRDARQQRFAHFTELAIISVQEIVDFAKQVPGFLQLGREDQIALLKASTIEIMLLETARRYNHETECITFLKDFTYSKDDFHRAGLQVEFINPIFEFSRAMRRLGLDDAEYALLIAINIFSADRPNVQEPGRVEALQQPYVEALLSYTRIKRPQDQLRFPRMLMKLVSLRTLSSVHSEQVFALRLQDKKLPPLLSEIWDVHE
hcDAF12 ag: hcDAF-12 agonism, confirmation assay. 3,400 compounds, 61% hits. shares compounds with hcDAF-12 act. HEK293 hcDAF-12 lit1-tk-luc reporter, luminescence; % of Δ7-dafachronic acid response. activation, % at 6.8 µM;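 active = mean activation across triplicate tests above the threshold derived from the earlier primary screen, cut at about 5.5% in these data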
hgDAF12 conf: confirmation of H. glycines DAF-12 agonists; AID 743050; activation, % at 6.8 µM; HEK293 GAL4-hgDAF12 luciferase reporter, agonist mode; percent of butyrate response; shares compounds with hgDAF12 agonist; 3,300 compounds, 80% hits;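 active = mean activation over triplicate wells above the hit cutoff derived from the earlier primary screen, cut at about 11% in these data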
LXRb DAF12 ctr: LXR-beta agonism as DAF-12 counter-screen; shares compounds with hgDAF12 agonist; HEK293 Gal4-LXR luciferase reporter, 24 h; activation, % at 6.8 µM; 3,300 tested, under 10 active; AID 743051;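 active = mean activation of the triplicate above a set limit carried over from the primary screen, none filed active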
Large screens that a line does not name were inactive (follow-up assays come after a bar, where shown).

Cc1ccc(OCc2nc(-c3ccccn3)no2)cc1	DAX1 inh-1 5.1, hgDAF12 agonist 18, hcDAF-12 act 8.9, ssDAF12 agonist 0.9 | DAX1 conf 16 | SF1 AF2mut Luc 7.2 | LXR ag inactive | hcDAF12 ag inactive | hgDAF12 conf 15 | LXRb DAF12 ctr inactive
Cc1ccc(NC(=S)N2CCC(c3ccccc3)C2)c(Cl)c1 (configuration not stated)	DAX1 inh-1 5.1, hgDAF12 agonist 19, ssDAF12 agonist 1.1 | DAX1 conf 11 | SF1 AF2mut Luc 4.8 | hgDAF12 conf 13 | LXRb DAF12 ctr inactive
CC(C)C[C@H](NC(=O)OCC1c2ccccc2-c2ccccc21)C(=O)O	DAX1 inh-1 5.8, hgDAF12 agonist 16 | DAX1 conf 6.6 | SF1 AF2mut Luc 5.8 | hgDAF12 conf 12 | LXRb DAF12 ctr inactive
O=c1cc(-c2ccccc2)oc2cc(O)cc(O)c12	DAX1 inh-1 5.7, hgDAF12 agonist 15 | DAX1 conf 9.2 | SF1 AF2mut Luc inactive | hgDAF12 conf 13 | LXRb DAF12 ctr inactive
COc1ccc(Cn2c(-c3ccccc3)nc3c(c(=O)c4ccccc4n3C)c2=O)cc1	none
CCc1ccc(CN2CCC(n3nccc3NC(=O)c3ccccc3C)CC2)cc1	none
CCOC(=O)c1[nH]c2ccccc2c1NC(=O)COC	none
COC(=O)c1ccc2c(c1)C(=O)/C(=C/c1ccc(O)cc1)O2	none
CCC(C)N1CCCC1C(=O)Nc1c(C)cc(C)cc1C (configuration not stated)	none
Cc1ccc(Cl)cc1N1CCN(C(=O)C2CCC(=O)N(C3CCCCCC3)C2)CC1 (configuration not stated)	none
CCOc1ccc(-c2nnc(-c3cccs3)o2)cc1	DAX1 inh-1 4.9, hgDAF12 agonist 16, hcDAF-12 act 7.4 | DAX1 conf 13 | SF1 AF2mut Luc 4.6 | LXR ag inactive | hcDAF12 ag 7.8 | hgDAF12 conf 15 | LXRb DAF12 ctr inactive
CC(C)(C)c1ccc(S(=O)(=O)N2CCCC2C(=O)N2CCc3ccccc3C2)cc1 (configuration not stated)	none (no result: DAX1 inh-2)
C/C(=N\Nc1nccnc1Cl)c1ccc(Cl)c(Cl)c1	DAX1 inh-1 4.5, hgDAF12 agonist 17, hcDAF-12 act 6.3 | DAX1 conf inactive | SF1 AF2mut Luc inactive | hgDAF12 conf inactive | LXRb DAF12 ctr inactive
Cc1cc(C)c(S(=O)(=O)Nc2ccccc2C(=O)OCC(=O)NCc2ccccc2)c(C)c1	none
Clc1ccc(OCc2cc(-c3ccccc3)no2)c(Cl)c1	DAX1 inh-1 7.5, hgDAF12 agonist 15, hcDAF-12 act 7.2, ssDAF12 agonist 0.9 | DAX1 conf 9.3 | SF1 AF2mut Luc inactive | LXR ag inactive | hcDAF12 ag 10.0 | hgDAF12 conf inactive | LXRb DAF12 ctr inactive
CC(=O)c1cccc(N/C=C\C(=O)c2ccc(C)cc2)c1	DAX1 inh-1 6.0, hgDAF12 agonist 20, hcDAF-12 act 9.6 | DAX1 conf 19 | SF1 AF2mut Luc 8.5 | LXR ag inactive | hcDAF12 ag 9.7 | hgDAF12 conf 25 | LXRb DAF12 ctr inactive
COC(=O)C1CN(CC(C)C)CCS(=O)(=O)N1Cc1ccc(OC)cc1 (configuration not stated)	none (no result: DAX1 inh-2)
Cc1onc(-c2ccccc2)c1C(=O)Nc1ccc(N2CCOCC2)cc1	none
Cc1c(C)n(CC(O)CSc2ccccc2)c2ccccc12 (configuration not stated)	none (no result: DAX1 inh-2)
c1ccc2c(c1)CC/C2=N/Nc1nc2ccccc2[nH]1	DAX1 inh-1 7.3, hgDAF12 agonist 14 | DAX1 conf 11 | SF1 AF2mut Luc 11 | hgDAF12 conf inactive | LXRb DAF12 ctr inactive
CCOC(=O)c1ccc(NC(=O)CSc2nc(N3CCOCC3)nc(N3CCOCC3)n2)cc1	none
COc1ccc(/C=C/C(=O)O/N=C(\N)c2ccccn2)cc1OC	DAX1 inh-1 6.2, hgDAF12 agonist 29, hcDAF-12 act 7.2 | DAX1 conf 5.4 | SF1 AF2mut Luc 3.0 | LXR ag inactive | hcDAF12 ag inactive | hgDAF12 conf 11 | LXRb DAF12 ctr inactive
Cc1nn2cc(-c3ccccc3)nc2s1	DAX1 inh-1 5.7, hgDAF12 agonist 14 | DAX1 conf 10 | SF1 AF2mut Luc 7.5 | hgDAF12 conf 15 | LXRb DAF12 ctr inactive
CC(=O)c1cccc(Nc2nc(-c3ccccc3)cs2)c1	DAX1 inh-1 9.7, hgDAF12 agonist 21, hcDAF-12 act 9.8, ssDAF12 agonist 1.0 | DAX1 conf 11 | SF1 AF2mut Luc 7.0 | LXR ag inactive | hcDAF12 ag inactive | hgDAF12 conf 19 | LXRb DAF12 ctr inactive
CC(=O)c1cccc(OCc2cc(C(=O)N3CCSCC3)no2)c1	DAX1 inh-1 4.8, hgDAF12 agonist 14 | DAX1 conf 6.6 | SF1 AF2mut Luc 6.3 | hgDAF12 conf 15 | LXRb DAF12 ctr inactive
O=C(Nc1nc(-c2ccc(F)c(F)c2)cs1)c1ccc(OCC2CCCO2)cc1 (configuration not stated)	none
O=C/C(=C\Nc1ccc(Br)cc1)c1nc2ccccc2o1	none
CCCCOCCCNC(=O)C[C@H]1C[C@@]2(C(=O)OC)C(=C[C@H](COCc3ccccc3)O[C@@H]2C)N(Cc2ccc(Cl)cc2Cl)C1=O	none (no result: DAX1 inh-2)
Cn1cccc1C(=O)C(=O)Nc1ccc(Cl)cc1	DAX1 inh-1 5.1, hgDAF12 agonist 14, hcDAF-12 act 11, ssDAF12 agonist 1.4 | DAX1 conf 15 | SF1 AF2mut Luc 9.2 | LXR ag inactive | hcDAF12 ag 8.6 | hgDAF12 conf 20 | LXRb DAF12 ctr inactive
Cc1csc(NC(=O)c2ccc(C)c([N+](=O)[O-])c2)n1	DAX1 inh-1 5.9, hgDAF12 agonist 15, hcDAF-12 act 12 | DAX1 conf 7.7 | SF1 AF2mut Luc 4.7 | LXR ag inactive | hcDAF12 ag 10 | hgDAF12 conf 18 | LXRb DAF12 ctr inactive
C=CCn1c(SCC(=O)Nc2ccc(Br)cc2)nc(O)cc1=O	none
CC(=O)C1=C(C)N(Cc2ccc(Cl)cc2)C(=S)NC1c1ccc(Cl)cc1 (configuration not stated)	none (no result: DAX1 inh-2)
Cc1ccc(C(=O)Nc2ccc3c(c2)OCO3)cc1Cl	DAX1 inh-1 11, hgDAF12 agonist 18, hcDAF-12 act 6.1, DAX1 inh-2 4.8 | DAX1 conf 11 | SF1 AF2mut Luc 6.6 | hgDAF12 conf 20 | LXRb DAF12 ctr inactive
